Results on 40 compounds are retold here after PubChem BioAssay (NCATS).

Records with an inconclusive call do not appear. Activity calls are given as the source filed them. The call rests on the fitted dose curve; in most records, active means well fitted curve in the direction sought with a large enough effect; inconclusive means small, poorly fitted or top-dose-only effect, or another doubt; inactive means no such curve, though single readings can be large or run the other way.

The experiment in a line: HepG2 viability counterscreen (readout 1: protease activity) against the NCATS DSHEA and TCM libraries (AID 1794841).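 Further: cells exposed to compounds for about 24 h before the protease read; 0% is about no effect.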 The following applies: qHTS concentration series; series mostly up to 27.3 µM. The text has this:
Assay Development and Screening Technology Laboratory (ADST)
National Center for Advancing Translational Sciences (NCATS), Rockville, MD
National Institute of Health (NIH), Bethesda, Maryland
Dietary Supplements and Natural Products have minor oversight of their safety and efficacy. We assembled a collection of Dietary Supplements and Natural Products (DSNP) as well as Traditional Chinese Medicinal (TCM) Plant extracts, which were screened against an in vitro panel of assays, including a liver cytochrome p450 enzyme panel, CAR/PXR signaling pathways, and P-gp transporter assays, to assess their activity. This pipeline facilitated the interrogation of Natural Product-Drug Interaction (NaPDI) through prominent metabolizing pathways. In addition, we compared the activity profiles of the DSNP/TCM substances with those of an approved drug collection. Many of the approved drugs have well-annotated mechanisms of action (MOA) while the MOAs for most of the DSNP and TCM samples remain unknown. Based on the premise that compounds with similar activity profiles tend to share similar targets or MOA, we clustered the library activity profiles to identify overlap with the NCATS Pharmaceutical Collection to predict the MOAs of the DSNP/TCM substances. Overall, we highlight four significant bioactivity profiles (measured by p-values) as examples of this prediction. In addition, to assess broad cytotoxicity, we employed screening against a HepG2 cell line.
To this end, we profiled both collections for potential CAR and/or PXR activity, employing a previously published 1536-well qHTS assay.
PROTOCOL TABLE (as described by Inglese J, Shamu CE and Guy RK. 2007)
SEQUENCE No. (e.g., 1, 2, 3, etc.); PARAMETER (e.g., Cells, Incubation, Reagent, etc.); VALUE; DESCRIPTION.
1; Cells; 5 uL; HepG2 cells, white solid-bottom tissue treated Greiner plate.
2; Incubation; 4 hrs; 37C, 95% humidity, 5% CO2.
3; Compounds; 23 nL; Kalypsis pin tool (Wako USA) equipped with a 1536-well pin head to transfer to the assay plates.
4; Incubation; 24 hrs; 37C, 95% humidity, 5% CO2.
5; Reagent; 1 uL; GF-AFC substrate.
6; Incubation; 30 min; 37C, 95% humidity, 5% CO2.
7; Read 1; Fluorescence; EnVision plate reader excitation 380 nm, emission 510 nm.
8; Reagent; 3 uL; CellTiter-Glo (Promega).
9; Centrifuge; 1000 RPM; 15 seconds.
10; Incubation; 30 min; room temperature.
11; Read 2; Luminescence; ViewLux plate reader.
NOTES (numbers refer to Sequence numbers above)
1. 5 uL of HepG2 cells at 2 x 10^5 cells/mL (1,000 cells/well) were dispensed into a 1536-well white solid-bottom tissue treated plate (Greiner Bio-One) using a Multidrop Combi dispenser (Thermo Scientific). This assay use both GF-AFC substrate and Cell-Titer Glo (CTG), measuring cellular protease activity and ATP content, respectively.
2. Plates were incubated at 37C, 95% humidity, and 5% CO2 for ~4 hours to allow for cell attachment.
3. Compounds were transferred (16 nL) via pintool (Wako Automation), for a final concentration range for most substances of 15.6 nM - 31.3 uM.
4. Plates were incubated for ~24 hours.
5. 1 uL addition of GF-AFC substrate (final concentration 25 uM; MP Biomedicals).
6. Plates were incubated at 37C, 95% humidity, and 5% CO2 for 30 minutes.
7. After incubation, plates were read for fluorescence intensity (Ex/Em = 380 nm/510 nm) on an EnVision detector (PerkinElmer, Shelton, Connecticut).
8. Once the detection for fluorescence was completed, plates were dispensed with 3 uL of CellTiter-Glo (Promega, Madison, WI).
9. Plates were centrifuged for 15 seconds at 1,000 RPM's.
10. Plates were incubated for 30 minutes at room temperature.
11. Plates were then read for luminescence intensity on a ViewLux detector.
Inglese J, Shamu CE and Guy RK, Reporting data from high throughput screening of small molecule libraries, Nature Chemical Biology, 2007, 3(8): 438-441. doi.org/10.1038/nchembio0807-438.
(In general: A counterscreen serves to expose hits that act by an unwanted route or on another target.)
Take `CN(CC(=O)O)C(=N)N`: the compound was called inactive.
For `O=C(/C=C/c1ccc(O)c(O)c1)OC1[C@H](O)CC(O)(C(=O)O)C[C@@H]1O` (stereo not given in full), the compound was called inactive.
The same measure, in the same setting: as for `CC(C)=CCC[C@](C)(OC1OC(COC2OCC(O)C(O)C2O)C(O)C(O)C1O)[C@H]1CC[C@]2(C)[C@@H]1[C@H](O)C[C@@H]1[C@@]3(C)CC[C@H](OC4OC(CO)C(O)C(O)C4OC4OC(CO)C(O)C(O)C4O)C(C)(C)[C@@H]3CC[C@]12C` (stereo not given in full), the entry is “inactive”; as for `C=C/C(C)=C/C/C=C(\C)CCC=C(C)C`, “inactive”.
Turning to `CCCCC/C=C/C(=O)CCc1ccc(O)c(OC)c1`, the result was inactive.
As for `CCCCCCCCC[C@@H](O)CC(=O)CCc1ccc(O)c(OC)c1`, the result was inactive.
Turning to `C=C1C[C@@]23CC[C@H]4[C@](C)(CCC[C@]4(C)C(=O)O[C@@H]4O[C@H](CO)[C@@H](O)[C@H](O)[C@H]4O)[C@@H]2CC[C@]1(O[C@H]1O[C@@H](CO)[C@H](O)[C@@H](O)[C@@H]1O)C3`, the compound was called inactive.
For `Cc1ccc(C(C)C)cc1`, the result was inactive.
For the compound `CC[C@H](CC[C@@H](C)[C@H]1CCC2C3CCC4C[C@@H](O)CC[C@]4(C)C3CC[C@@]21C)C(C)C` (stereo not given in full), the call was inactive.
As for `C=CC(C)(CCC=C(C)C)OC(C)=O` (stereo not given), the outcome was inactive.
As for `O=C(O[C@@H]1Cc2c(O)cc(O)cc2O[C@@H]1c1ccc(O)c(O)c1)c1cc(O)c(O)c(O)c1`, the result was inactive.
Turning to `C=C(C)[C@H]1CC=C(CO)CC1`, the result was inactive.
The same measure, in the same setting: the value for `CC(=O)OC/C=C/c1ccccc1` was “inactive”; that for `CC(C)=CCC[C@](C)(O[C@@H]1O[C@H](CO)[C@@H](O)[C@H](O)[C@H]1O)[C@H]1CC[C@]2(C)[C@@H]1[C@H](O)C[C@@H]1[C@@]3(C)CC[C@H](O)C(C)(C)[C@@H]3[C@@H](O[C@@H]3O[C@H](CO)[C@@H](O)[C@H](O)[C@H]3O[C@@H]3O[C@@H](C)[C@H](O)[C@@H](O)[C@H]3O)C[C@]12C` was “inactive”.
In the case of `CC1=CCC(=C(C)C)CC1`, the outcome was inactive.
As for `CCCCCC(=O)O`, the compound was called inactive.
Still for that read-out and setting: as for `C[C@@H]1OC(O[C@H]2[C@H](O)[C@@H](O)[C@H](OC[C@H]3O[C@@H](OC(=O)[C@]45CCC(C)(C)C[C@@H]4C4=CCC6[C@@]7(C)CC[C@H](OC8OC[C@H](O)[C@H](O)[C@H]8OC8O[C@@H](C)[C@H](O)[C@@H](O)[C@H]8O)[C@@](C)(CO)C7CC[C@@]6(C)[C@]4(C)CC5)[C@H](O)[C@@H](O)[C@@H]3O)O[C@@H]2CO)[C@H](O)[C@H](O)[C@H]1O` (stereo not given in full), the entry is “inactive”; as for `CCCCCC/C=C/CCCCCCCCCC(=O)O`, “inactive”.
Same read-out and setting: the value for `CC1=C2[C@H](/C=C(\C)C(=O)O)CC[C@@H](C)[C@H]2CC1` was “inactive”; that for `CC(C)(O)[C@@H]1CC[C@](C)([C@H]2[C@@H](O)C[C@@]3(C)[C@@H]4C[C@H](O)[C@H]5C(C)(C)[C@@H](O[C@@H]6OC[C@@H](O)[C@H](O)[C@H]6O[C@@H]6O[C@H](CO)[C@@H](O)[C@H](O)[C@H]6O)CC[C@@]56C[C@@]46CC[C@]23C)O1` was “inactive”.
For `C=C(C)C1CC=C(C)C(O)C1` (stereo not given), the outcome was inactive.
The same measure, in the same setting: as for `C=C1CC[C@H]2C[C@@H]1C2(C)C`, the entry is “inactive”; as for `CC12CC3(O)OC(O1)C1(COC(=O)c4ccc(O)cc4)C3CC21OC1OC(CO)C(O)C(O)C1O` (stereo not given), “inactive”.
As for `O=c1cc(-c2ccc(O)c(O)c2)oc2cc(O[C@@H]3O[C@@H](CO)[C@@H](O)[C@@H](O)[C@H]3O)cc(O)c12`, the compound was classed as inactive.
As to `CCCCCCCC/C=C\CCCCCCCCCCCCCC(=O)O`, the compound was classed as inactive.
As to `C[C@@H]1CC[C@]2(C)CC[C@]3(C)C(=CC(=O)C4[C@@]5(C)CC[C@@H](O)[C@](C)(C(=O)O)C5CC[C@]43C)C2[C@H]1C` (stereo not given in full), the result was inactive.
With `C=CC(=C)CCC=C(C)C`, the call was inactive.
The same measure, in the same setting: as for `O=C(O)[C@H]1O[C@@H](Oc2c(-c3ccc(O)c(O)c3)oc3cc(O)cc(O)c3c2=O)[C@H](O)[C@@H](O)[C@@H]1O`, the entry is “inactive”.
As to `O[C@@H]1[C@@H](O)[C@H](OC/C=C/c2ccccc2)O[C@H](CO[C@@H]2OC[C@H](O)[C@H](O)[C@H]2O)[C@H]1O`, the compound was called inactive.
For `Cc1ccc(O)c(O)c1`, the outcome was inactive.
Regarding `CCCCCCCCCCCCCCCCCCCCCCCCCCCCCCO`, the activity change, negative = inhibition was 5.84% [at 3.42 µM] (inactive).
As for `COc1ccc(-c2coc3cc(O[C@@H]4O[C@H](CO)[C@@H](O)[C@H](O)[C@H]4O)ccc3c2=O)cc1`, the compound was called inactive.
As to `COc1cc(-c2oc3cc(O)cc(O)c3c(=O)c2O)ccc1O`, the compound was classed as inactive.
As for `CCCCCC/C=C\CCCCCCCC(=O)O`, the outcome was inactive.
`C=C1C[C@]23CC[C@H]4[C@@](C)(CCC[C@@]4(C)C(=O)O)[C@@H]2CC[C@@]1(O[C@@H]1O[C@H](CO)[C@@H](O)[C@H](O)[C@H]1O[C@@H]1O[C@H](CO)[C@@H](O)[C@H](O)[C@H]1O)C3`: the compound was classed as inactive.
On to `CC/C=C\C/C=C\C/C=C\C/C=C\CCCCC(=O)O`, for which the activity change, negative = inhibition is -7.13% [at 3.42 µM] (inactive).
Consider `CC1=CC[C@H](C(C)C)C=C1`, for which the compound was called inactive.
Regarding `CC(C)=CCCC(C)=CCCC(C)=CCCC=C(C)CCC=C(C)CCC=C(C)C`, the call was inactive.
Same read-out and setting: as for `Cc1ncc(COP(=O)(O)O)c(C)c1O`, the entry is “inactive”; as for `C=C1CC[C@H](O)C/C1=C\C=C1/CCC[C@]2(C)[C@@H]([C@H](C)CC[C@H](C)C(C)C)CC[C@@H]12`, “inactive”.
